Compound activity from PubChem BioAssay.
L3MBTL1 inh: qHTS Assay for the Inhibitors of L3MBTL1; AID 485360, 2010; Potency, µM (series often up to 57.1 µM), without a hit: at the top dose activity, negative = inhibition, usual class: inhibitors; hit rate 0.66% among 230,000; AlphaScreen L3MBTL1–H3K9me1 peptide binding; further: on the % scale 0 is the no-effect control and ±100 the full control effect; nearly all actives have a fitted effect of over 60% in size
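AlphaScreen assay: L3MBTL1 (50 nM final) was preincubated 30 min at room temperature with biotinylated H3(1-15)K9me1 peptide (75 nM final), then 30 min with library compounds; streptavidin donor and nickel chelate acceptor beads (10 ug/mL final) added, 30 min dark.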
JMJD2A Tudor: qHTS Assay for Inhibitors of JMJD2A-Tudor Domain. Lysine-specific demethylase 4A (Homo sapiens), O75164. AlphaScreen JMJD2A-Tudor / H3K4me3 peptide binding. Potency, µM (titrated, usually from 114 µM), inactives show top-dose activity change, negative = inhibition, most hits filed as inhibitors. hit rate 4.4% among 390,000. AID 504339, 2011; further: on the % scale 0 is the no-effect control and ±100 the full control effect; nearly all actives have a fitted effect of over 50% in size
Target sequence (O75164 whole entry, looked up, the tested form may be a part): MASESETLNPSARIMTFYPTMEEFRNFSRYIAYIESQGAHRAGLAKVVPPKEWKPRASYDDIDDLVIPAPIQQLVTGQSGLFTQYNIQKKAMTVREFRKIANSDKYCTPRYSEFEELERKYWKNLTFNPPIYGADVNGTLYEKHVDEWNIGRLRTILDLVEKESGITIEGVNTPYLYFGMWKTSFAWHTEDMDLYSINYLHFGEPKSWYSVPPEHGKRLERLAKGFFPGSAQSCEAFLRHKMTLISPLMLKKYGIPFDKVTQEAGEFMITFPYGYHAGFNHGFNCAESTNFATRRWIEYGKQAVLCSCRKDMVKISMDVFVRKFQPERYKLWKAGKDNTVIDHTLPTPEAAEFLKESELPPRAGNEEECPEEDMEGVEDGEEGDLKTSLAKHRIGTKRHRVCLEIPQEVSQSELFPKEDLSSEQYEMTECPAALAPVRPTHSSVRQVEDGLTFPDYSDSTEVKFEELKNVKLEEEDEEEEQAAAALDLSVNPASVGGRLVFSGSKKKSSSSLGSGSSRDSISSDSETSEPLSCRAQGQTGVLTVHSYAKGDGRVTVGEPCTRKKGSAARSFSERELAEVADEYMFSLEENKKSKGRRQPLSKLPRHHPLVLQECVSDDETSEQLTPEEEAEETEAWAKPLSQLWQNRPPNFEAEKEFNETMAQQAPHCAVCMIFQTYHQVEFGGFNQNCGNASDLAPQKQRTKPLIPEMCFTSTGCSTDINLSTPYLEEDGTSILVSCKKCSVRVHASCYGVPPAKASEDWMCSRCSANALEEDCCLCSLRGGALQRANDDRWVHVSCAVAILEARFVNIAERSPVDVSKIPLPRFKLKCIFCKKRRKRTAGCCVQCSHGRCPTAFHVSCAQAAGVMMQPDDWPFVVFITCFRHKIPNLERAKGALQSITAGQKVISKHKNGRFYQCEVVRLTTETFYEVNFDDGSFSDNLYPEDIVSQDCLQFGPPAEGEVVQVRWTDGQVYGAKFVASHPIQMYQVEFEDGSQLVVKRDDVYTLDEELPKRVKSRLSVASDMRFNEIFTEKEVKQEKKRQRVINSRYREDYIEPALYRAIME
BAZ2B inh: qHTS Assay for Inhibitors of BAZ2B; AlphaScreen BAZ2B-H3K14Ac peptide displacement; Potency, µM (top dose mostly 114 µM), inactives show top-dose activity change, negative = inhibition, actives largely listed as inhibitors; hit rate 4.4% among 360,000; AID 504333, 2011; further: on the % scale 0 is the no-effect control and ±100 the full control effect; nearly all actives have a fitted effect of over 60% in size
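Multi-concentration screen (max 110 uM) measuring displacement of acetylated histone H3 peptide from BAZ2B by AlphaScreen, using 50 nM protein, 50 nM peptide and 10 ug/mL streptavidin donor plus Ni-chelate acceptor beads.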
G9a inh: qHTS Assay for Inhibitors of Histone Lysine Methyltransferase G9a. hit rate 8.8% among 350,000. Histone-lysine N-methyltransferase EHMT2 (Homo sapiens), Q96KQ7. G9a H3K9 monomethylation, AlphaScreen, 2 h. Potency, µM (titrated, usually from 102 µM), for inactives: at the highest dose activity, negative = inhibition, usual class: inhibitors; further: on the % scale 0 is the no-effect control and ±100 the full control effect; nearly all actives have a fitted effect of over 75% in size
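Enzyme 20 nM + cpd, 15 min RT; add b-H3K9 pep 500 nM / SAM 20 uM; 2 h RT; anti-H3K9me1 Ab 0.5 ug/mL + SA donor / anti-rabbit acceptor beads 20 ug/mL each, 10 min; AlphaScreen read.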
HP1b binding inh: HTS for Inhibitors of HP1-beta Chromodomain Interactions with Methylated Histone Tails; Chromobox protein homolog 1 (Homo sapiens), P83916; AlphaScreen HP1-beta / biotin-H3K9me3 peptide binding; Potency, µM (top dose mostly 114 µM), without a hit: at the highest dose activity change, negative = inhibition, usual class: inhibitors; hit rate 0.56% among 390,000; AID 540317, 2011; further: nearly all actives have a fitted effect of over 70% in size
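HP1-beta protein (50 nM final) preincubated 30 min at room temperature with biotinylated H3(1-18)K9me3 peptide (50 nM) in PBS pH 7.4, 0.01% Tween-20, then compound added for 30 min. AlphaScreen streptavidin donor/nickel chelate acceptor beads (10 ug/mL final), 30 min dark, luminescence read.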
* = called active by the depositor; u = inconclusive; x = no result shown; [ ] = remark or other dose. Compounds with a hit are over-represented: about 11% of the library has one in this group of screens. The call rests on the fitted dose curve; in most records, active means well fitted inhibition curve with a large enough effect; inconclusive means small, poorly fitted or top-dose-only effect; inactive means no such curve, though single readings can be large or run the other way. Potency means the concentration at half of the fitted maximal effect.

SMILES	L3MBTL1 inh	JMJD2A Tudor	BAZ2B inh	G9a inh	HP1b binding inh
CC(C)(C)OC(=O)C[C@@H]1C/C=C\C[C@@H](CC(=O)N[C@H](CO)Cc2ccccc2)C(=O)NC[C@H](c2ccccc2)OC1=O	15%	-8%	x	x	48%
O=C1c2ccccc2C(=O)c2c1ccc(C(=O)N1CCCCC1)c2NCCO	-5%	-19%	-5%	18%[59 µM]	-23%
Cn1c(=O)n(C)c2cc3[nH]cnc3cc21	x	-4%	u	-38%	20%
Cc1ccc(NCc2cccnc2)cc1	x	40µM*	u	56µM*	-6%
Nc1c(C(=O)N/N=C/c2ccccc2Cl)oc2nc(-c3ccccc3)cc(-c3ccco3)c12	-17%	-21%	-23%	20µM*	30%
CN(C)C(=O)CCc1nc2sc3c(c2c(=O)[nH]1)CCCC3	x	-4%	5%	-7%[59 µM]	27%
Cc1ccc(Nc2nnc(-c3ccc(C)c(S(=O)(=O)N4CCOCC4)c3)c3ccccc23)c(C)c1	x	-21%	-19%	-46%[59 µM]	14%
O=C(NNc1ccccc1)/C(=C\c1cccnc1)NC(=O)c1ccccc1	0%	-9%	-13%	4µM*	58%
Cc1cccc(N2CCN(S(=O)(=O)c3ccc(-c4coc(C)n4)cc3)CC2C)c1 (configuration not stated)	x	-26%	u	25µM*	-1%
C=CCn1c(=S)[nH]c2scc(-c3cccs3)c2c1=O	x	-23%	-36%	-4%[59 µM]	34%
COc1ccccc1C(=O)NCc1ccccc1	3%	-15%	7%	6%[59 µM]	39%
Cc1ccc(-c2ccc(=O)[nH]n2)cc1	12%	-6%	3%	14%[59 µM]	30%
Cc1ccc(S(=O)(=O)N2CCC(n3nnc4cc(C)ccc43)CC2)cc1	-10%	-14%	-6%	7%[59 µM]	22%
Nc1ccc(Nc2ccccc2)c(Cl)c1	-14%	u	50µM*	u	u
CCCN(Cc1cccs1)C(=O)Nc1ccc(Br)c(C)c1	x	36%	29%	29%[59 µM]	112%
N#Cc1c(NC(=O)CCC(=O)O)sc2c1CCCC2	6%	-8%	10%	-3%[12.7 µM]	19%
COc1ccc(CN2CCSCC2)cc1C	x	8.9µM*	79µM*	10µM*	u
Oc1ccc2ccccc2c1C=Nc1ccccc1-c1nc2ccccc2[nH]1	x	u	2%	7.1µM*	u
CCCNC(=O)CN1C(=O)COc2ccc(S(=O)(=O)N3CCC(C)CC3)cc21	x	8%	3%	0%[59 µM]	34%
O=C(NCCc1ccccc1)C1CCCN(c2cnccn2)C1 (configuration not stated)	x	28µM*	-7%	x	u
CSC1=NS(=O)(=O)c2c(C)nn(C)c2S1	0%	4.5µM*	50µM*	1.1µM*	13µM*
Cc1cc(=O)[nH]c2nnc(SCc3c(F)cccc3Cl)n12	x	-9%	0%	5%[59 µM]	37%
CCCCC(=O)NCCc1c(Cc2ccccc2)[nH]c2ccccc12	x	x	x	13µM*	x
Cc1nc2ccccc2n1CCc1nc2c3ccccc3nc(SCc3ccc(C#N)cc3)n2n1	x	-7%	-2%	7%[59 µM]	38%
Nc1nnnn1/N=C/c1cc(Cl)cc(Cl)c1O	0%	40µM*	-3%	x	16%
SMILES	L3MBTL1 inh	JMJD2A Tudor	BAZ2B inh	G9a inh	HP1b binding inh
Cc1ccc(-c2noc(-c3ccc(NCC4CCCO4)c([N+](=O)[O-])c3)n2)cc1 (configuration not stated)	x	-16%	-15%	-17%[59 µM]	53%
C/C(=N/NC(=O)c1cccc(N2CCCC2=O)c1)c1ccncc1	3%	-12%	-5%	0%	-3%
C=CCSC(=C(C#N)C#N)c1cc2c([nH]1)CCCC2	x	50µM*	50µM*	-48%[12.7 µM]	u
Cc1ccc(C2=N/C(=C\c3cccs3)C(=O)N2Nc2ccccc2)cc1	-17%	u	35µM*	u	u
CCOC(=O)c1sc(NC(=O)c2c(C)nn(Cc3ccccc3)c2C)cc1C	-4%	-7%	-2%	50µM*	15%
Cn1c(SCc2ccccc2F)nnc1-c1ccccn1	-15%[11.4 µM]	-5%	56µM*	-7%	32%
Cn1c(-c2ccc(Br)o2)nc2ccccc21	-3%	-15%	-34%	-10%[59 µM]	20%
CCCCC(=O)N1CCc2cc(OC)c(OC)cc2C1COc1ccc(C(=O)OCC)cc1 (configuration not stated)	x	-22%	-16%	-5%[59 µM]	22%
O=C(NN1C(=O)/C(=C/c2cccs2)SC1=S)c1cccnc1	-6%	-23%	-31%	50µM*	20%
Cc1ccccc1CNC(=O)c1ccc2[nH]c(C)c(C)c2c1	x	50µM*	40µM*	u	-16%
O=C(Nc1cccc2nsnc12)c1ccc(-c2cccc(Cl)c2)o1	-12%	-13%	6%[57.1 µM]	25µM*	28%
OC(c1ccccc1)(c1ccccc1)c1cnc2ccccn12	x	-14%	x	x	x
N#CC1=C(N)N2C(=C(C#N)C1c1ccccc1)Sc1ccccc12 (configuration not stated)	x	x	-1%	u	x
Cc1cccc(N2CCN(C(=O)C3CCN(S(=O)(=O)c4cccs4)CC3)CC2)c1C	x	0%	-1%	6%[59 µM]	18%
COc1cc2nc(=S)n3[nH]c(COc4ccccc4C)nc3c2cc1OC	8%	-37%	6%	-5%[59 µM]	21%
CN(C)C(CNC(=O)C1CCN(C(=O)/C=C/c2ccccc2)CC1)c1ccccc1 (configuration not stated)	x	-17%	-1%	u	5%
FC(F)(F)c1ccc(Cl)c(-n2c(-c3cc(C4CC4)[nH]n3)n[nH]c2=S)c1	-2%	u	-20%	8.9µM*	13%
COc1cccc(C(C2C(=O)CC(C)(C)CC2=O)C2C(=O)CC(C)(C)CC2=O)c1	x	-6%	-2%	79µM*	61%
CC1CN(C(=S)Nc2ccccc2C(F)(F)F)CC(C)O1 (configuration not stated)	x	-10%	-1%	85%	17%
CC(C)C[C@@H]1NC(=O)[C@H](Cc2ccc(O)cc2)NC(=O)[C@H](CCC(N)=O)NC(=O)c2cc([N+](=O)[O-])cc(I)c2NCC[C@@H](C(N)=O)NC1=O	-2%	x	50µM*	7.1µM*	x
CCc1c(C#N)c(=O)[nH]c(=O)n1-c1ccccc1	x	-6%	x	x	24%
COc1ccc(C(=O)Nc2ccc(NC(=O)c3cc(OC)c(OC)c(OC)c3)cn2)cc1	x	-8%	u	40µM*	21%
